Screens as filed in PubChem.
p-CIP stab down – p/CIP protein destabilization; Q05BA5; F442A p/CIP-EGFP cells, EGFP fluorescence, 16 h; decrease of EGFP signal, % at 10 µM; 0.01% of 290,000 active;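 active = EGFP signal decrease of at least 30% at 10 µM or well 3 SD below plate mean, unless failing retest; inactive = the rest, including hits failing retest or dose response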
Target sequence (Q05BA5 1-1403): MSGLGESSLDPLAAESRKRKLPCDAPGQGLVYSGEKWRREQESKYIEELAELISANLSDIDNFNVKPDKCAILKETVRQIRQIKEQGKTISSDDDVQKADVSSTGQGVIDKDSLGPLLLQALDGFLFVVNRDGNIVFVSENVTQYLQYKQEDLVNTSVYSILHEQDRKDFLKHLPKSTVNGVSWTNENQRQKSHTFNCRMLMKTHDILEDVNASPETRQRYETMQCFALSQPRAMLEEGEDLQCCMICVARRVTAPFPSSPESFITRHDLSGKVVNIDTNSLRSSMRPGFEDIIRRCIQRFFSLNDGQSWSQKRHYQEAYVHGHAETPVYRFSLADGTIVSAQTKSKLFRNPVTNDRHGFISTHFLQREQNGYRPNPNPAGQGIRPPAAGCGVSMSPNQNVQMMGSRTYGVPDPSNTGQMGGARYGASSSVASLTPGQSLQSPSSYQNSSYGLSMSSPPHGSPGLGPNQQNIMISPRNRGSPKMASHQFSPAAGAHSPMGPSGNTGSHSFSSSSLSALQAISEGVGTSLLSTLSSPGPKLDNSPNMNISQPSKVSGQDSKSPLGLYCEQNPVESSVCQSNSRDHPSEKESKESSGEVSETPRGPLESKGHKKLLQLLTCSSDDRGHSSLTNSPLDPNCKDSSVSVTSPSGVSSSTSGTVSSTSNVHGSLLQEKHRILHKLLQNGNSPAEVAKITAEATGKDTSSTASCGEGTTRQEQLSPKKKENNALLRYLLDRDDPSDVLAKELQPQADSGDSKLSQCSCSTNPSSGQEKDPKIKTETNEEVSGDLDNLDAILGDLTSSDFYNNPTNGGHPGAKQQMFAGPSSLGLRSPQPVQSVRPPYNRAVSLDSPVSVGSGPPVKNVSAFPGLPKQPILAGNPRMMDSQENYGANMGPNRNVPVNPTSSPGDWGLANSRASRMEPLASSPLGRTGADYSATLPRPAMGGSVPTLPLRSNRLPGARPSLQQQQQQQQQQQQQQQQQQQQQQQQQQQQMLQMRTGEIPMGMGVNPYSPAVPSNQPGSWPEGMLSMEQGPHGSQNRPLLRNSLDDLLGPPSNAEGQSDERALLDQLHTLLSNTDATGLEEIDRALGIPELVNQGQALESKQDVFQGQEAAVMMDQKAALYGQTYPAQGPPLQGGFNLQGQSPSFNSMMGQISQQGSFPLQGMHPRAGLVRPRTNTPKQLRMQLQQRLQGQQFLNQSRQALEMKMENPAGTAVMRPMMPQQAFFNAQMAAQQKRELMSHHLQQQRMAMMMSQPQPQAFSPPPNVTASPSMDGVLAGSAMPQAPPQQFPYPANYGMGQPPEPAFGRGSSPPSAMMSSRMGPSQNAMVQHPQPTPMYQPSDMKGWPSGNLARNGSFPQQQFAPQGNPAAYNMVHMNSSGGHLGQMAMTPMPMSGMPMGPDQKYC
NALP1 yeast inh – NALP1 inhibition. S. cerevisiae NALP1/ASC/caspase-1 growth, X-gal OD620, 72 h. inhibition, % at 10 µM. 0.61% of 280,000 active; in the data active = inhibition mostly above about 24%, no sharp cut-off; inactive = mostly below about 32%
Hsp70 activator – Hsp70 transcriptional activation, primary screen; HeLa Hsp70 promoter luciferase reporter, luminescence; scaled: vehicle 0, proteasome-inhibitor control 100%; activation, % at 10 µM; 0.04% of 200,000 active; AID 1203;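 active = activation above the mean across all tested compounds plus 3 SD, cutoff set per campaign, cut at about 5.5% in these data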
HSF1 inhib – HSF1 inhibition. AID 2098. NIH3T3-HGL HSE-luciferase, MG132-induced, luminescence 8 h; active compounds read low. 0.77% of 300,000 active. activity change, negative = inhibition, % at 7.5 µM (by protocol);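 active = more than half of replicate wells show activity change below -50%, luminescence cut by over half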;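 also: luciferase reports HSF-1 transcriptional activity via heat shock element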
HSP90 refold inh – inhibitors of HSP90 luciferase refolding in rabbit reticulocyte lysate; AID 1789; luciferase refolding luminescence, 3 h; inhibition, % at 5.6 µM; 0.91% of 290,000 active;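 active = inhibition above the screen-wide mean plus 3 SD, computed separately per campaign, cut at about 16% in these data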;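 also: inhibitors lower the luminescence because luciferase stays unfolded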
HSF-1 act – increases HSF-1 driven luciferase reporter signal; NIH3T3-HGL HSF-1 luciferase reporter, MG132, 8 h; 100% = twice DMSO control signal; activation, % at 9 µM; 1.7% of 300,000 active; AID 504408;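 active = mean replicate activation of at least 50% with a set share of replicates each reaching 50%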
Each line names hits and unclear results; the compound was inactive in the other large screens. In the library only some 3.8% were active in any assay of this set; here they are far more common.

CCC(=NCc1cccnc1)c1c(O)n(C2CCCCC2)c(=O)[nH]c1=O	none
Cc1cccc(N2C(=O)NC(=O)/C(=C/c3ccc([N+](=O)[O-])o3)C2=O)c1	NALP1 yeast inh 48.3 (no result: HSF1 inhib, HSF-1 act)
Cc1cc(OCC(=O)N[C@H](C(=O)O)c2ccccc2)c2c3c(c(=O)oc2c1)CCC3	none (no result: Hsp70 activator)
Cc1cc([N+](=O)[O-])c2ccccc2[n+]1[O-]	HSF1 inhib -78.0 (no result: NALP1 yeast inh, Hsp70 activator)
Cc1cc(OC(C)C(=O)NCC(O)c2ccccc2)c2c3c(c(=O)oc2c1)CCC3 (configuration not stated)	none (no result: Hsp70 activator)
Cc1ccsc1/C=C1\C(=O)NC(=S)N(C)C1=O	HSF1 inhib -66.8 (no result: Hsp70 activator)
c1cncc(C2CCCCN2)c1 (configuration not stated)	none (no result: Hsp70 activator)
Cc1nc2ccccc2c(=O)n1-c1ccccc1[N+](=O)[O-]	none
O=C(CCc1nnc2ccc(NCc3ccccc3Cl)nn12)N1CCC2(CC1)OCCO2	none (no result: Hsp70 activator)
COC(=O)C1=C(c2cccc(OC)c2OC)C[C@@H]2CC[C@H]1N2C(=O)N1CCC(C)CC1	none (no result: p-CIP stab down, NALP1 yeast inh, Hsp70 activator, HSP90 refold inh)
CC(Cc1ccccc1)NCc1ccccc1O (configuration not stated)	none
COc1ccc(C(=O)C2CCCN(Cc3ccc(C)s3)C2)c(OC)c1 (configuration not stated)	HSF-1 act 63.4
CCc1ccc(-c2nn(Cc3ccccc3)cc2C=O)cc1	HSF-1 act 101.8
CC(Cc1ccccc1)NCC(=O)Nc1cc(N(C)C)nc2ccccc12 (configuration not stated)	HSF-1 act 58.0 (no result: NALP1 yeast inh, Hsp70 activator)
CC(C)(C)c1cc(OC(=O)Cc2ccccc2)ccc1O	none (no result: Hsp70 activator)
CC1(C)C[C@H]2C=C(C=O)[C@]3(C=O)C[C@]3(C)[C@H]2C1	NALP1 yeast inh 107.7, HSF1 inhib -75.7
c1ccc(NC2=NCCCS2)cc1	none (no result: Hsp70 activator)
O=C1NC(=O)N(c2ccccc2)C(=O)/C1=C/C=C/c1ccco1	none (no result: NALP1 yeast inh, Hsp70 activator)
Cc1ccc2nc3c(cc2c1)CC1(C(=O)N(C)C(=O)N(C)C1=O)C1CCCCN31 (configuration not stated)	HSF-1 act 81.2
O=C1NC(=O)N(Cc2ccco2)C(=O)/C1=C/C=C/c1ccco1	none (no result: NALP1 yeast inh, Hsp70 activator)
O=C1/C(=C/c2cc3c(cc2Cl)OCO3)N2CCC1CC2	NALP1 yeast inh 46.8
C[C@]12CCC3C(CC[C@H]4C[C@@H](O)CC[C@]34C)C1CCC2=O (some centres not stated)	none (no result: p-CIP stab down, NALP1 yeast inh, Hsp70 activator, HSP90 refold inh)
CC1(C)COC(Nc2ccc(Cl)cc2)=N1	NALP1 yeast inh 40.7
O=C(C1CCC(=O)N1C1CCCC1)N1CCC2(CC1)OCCO2 (configuration not stated)	none
OCC1(CO)COC(c2cccnc2)N1 (configuration not stated)	HSF-1 act 66.0
c1ccc(-c2[nH]c[n+](CC3CO3)c2-c2ccccc2)cc1 (configuration not stated)	none (no result: HSF1 inhib, HSF-1 act)
O=C(C1CCCO1)N1CCC2(CC1)OCCO2 (configuration not stated)	HSF1 inhib -90.0 (no result: NALP1 yeast inh)
CCOC(=O)CSc1ccc(C(=O)N2CCC3(CC2)OCCO3)cc1[N+](=O)[O-]	none (no result: Hsp70 activator)
Cc1ccc(N2C(=O)NC(=O)/C(=C\C=C\c3ccco3)C2=O)cc1C	HSF-1 act 146.3
CC12CCC3C(CC=C4CC(O)CCC43C)C1C/C(=C\N1CCCC1)C2=O (configuration not stated)	HSF-1 act 62.8 (no result: Hsp70 activator)
CCOc1cc2c(cc1OCC)-n1cccc1C(c1c(O)cccc1OC)NC2 (configuration not stated)	none (no result: Hsp70 activator)
CN(C)c1ccc(/C=C/C=C2/C(=O)NC(=O)N(c3ccccc3)C2=O)cc1	HSF-1 act 119.0
Cc1cc(Oc2cc(NN3CCCCC3)c([N+](=O)[O-])cc2[N+](=O)[O-])ccc1[N+](=O)[O-]	none (no result: Hsp70 activator)
O=C1/C(=C\c2cc3c(cc2Cl)OCO3)N2CCC1CC2	NALP1 yeast inh 44.6
O=C1NC(=O)N(Cc2ccccc2)C(=O)/C1=C\C=C\c1ccco1	HSF-1 act 71.2
N#CC(C#N)=Cc1ccc(C=C(C#N)C#N)cc1	HSP90 refold inh 48.7 (no result: Hsp70 activator, HSF1 inhib, HSF-1 act)
Cc1ccc(N2C(=O)NC(=O)/C(=C\C=C\c3ccco3)C2=O)cc1	none (no result: NALP1 yeast inh, Hsp70 activator)
c1ccc(CN2CCN(Cc3ccc4ccccc4c3)CC2)cc1	HSP90 refold inh 16.9 (no result: Hsp70 activator)
CCCCCn1c(=O)c(C(=O)NC(C)c2ccccc2)c(O)c2ccccc21 (configuration not stated)	none (no result: Hsp70 activator)
Cc1cc(N2CCCC2)ccc1C=C(C#N)C#N	none
CN1C(=O)/C(=C/c2ccc(Cl)s2)C(=O)NC1=S	none (no result: Hsp70 activator)
COc1cc(/C=C/[N+](=O)[O-])ccc1OC(=O)c1cccnc1	none (no result: Hsp70 activator)
CNC(=O)Oc1cccc(-c2cn3cc(Cl)ccc3n2)c1	HSP90 refold inh 48.9
CN1CCN(C(=O)O[C@H]2c3nccnc3C(=O)N2c2ccc(Cl)cn2)CC1	none (no result: Hsp70 activator)
CC(=O)c1c(C)n(CC2CCCO2)c2ccc(O)cc12 (configuration not stated)	HSF-1 act 69.9
COc1ccc(C2C([N+](=O)[O-])=C(N)Oc3c2c(=O)oc2ccccc32)cc1 (configuration not stated)	none
CCC(=NCc1ccco1)c1c(O)n(C2CCCCC2)c(=O)[nH]c1=O	HSF-1 act 66.4
CN1C(=O)C(c2ccc([N+](=O)[O-])cc2[N+](=O)[O-])C(=O)N(C)C1=O	none (no result: Hsp70 activator)
CCC(COC(=O)NC)NC(=O)Oc1cccc(C)c1 (configuration not stated)	none
COc1ccc(C(=O)C2CCCN(Cc3cccc(C)n3)C2)c(OC)c1 (configuration not stated)	none (no result: Hsp70 activator)
CC(C)(O)/C=C/C(=O)C(C)(O)C1C(O)CC2(C)C3CC=C4C(C=C(O)C(=O)C4(C)C)C3(C)C(=O)CC12C (configuration not stated)	HSF1 inhib 69.1, HSF-1 act 69.1 (no result: p-CIP stab down, NALP1 yeast inh, Hsp70 activator, HSP90 refold inh)
CC12CCC3C(CC=C4CC5(CCC43C)OCCO5)C1CCC2=O (configuration not stated)	HSF1 inhib -73.5
Cc1ccccc1CCNCc1cc2cccc(C)c2[nH]c1=O	none (no result: Hsp70 activator)
COc1cc2c(cc1/C=C/[N+](=O)[O-])OCO2	HSF-1 act 263.4
Nc1c(Cl)cc([N+](=O)[O-])cc1Cl	none (no result: p-CIP stab down, NALP1 yeast inh, Hsp70 activator, HSP90 refold inh)
Cc1nn(C)c(C)c1/C=C1/CC2C3CC=C4CC(O)CCC4(C)C3CCC2(C)C1=O (configuration not stated)	none
CC(=O)Cc1c[nH]c2ccccc12	HSF1 inhib -90.8 (no result: Hsp70 activator)
CCCc1[nH]nc2c1C1(C(=O)N(Cc3ccccc3)c3ccccc31)C(C(=O)OC)=C(N)O2 (configuration not stated)	HSF-1 act 55.5
N#CC(c1cccnc1)N1CCOCC1 (configuration not stated)	HSP90 refold inh 16.2 (no result: Hsp70 activator)
CN(C)CCSC1c2ccccc2CSc2ccccc21 (configuration not stated)	none (no result: p-CIP stab down, NALP1 yeast inh, Hsp70 activator, HSP90 refold inh)
